Assay results reported in PubChem BioAssay AID624267 (The Scripps Research Institute Molecular Screening Center, 2012).
“And” between values parts separate entries of the source, which are not always exact repeats. Equal entries are not always repeated. Screen size: about 360,000 compounds; about 1,400 (0.39%) were called active. This is one part of a sample in which actives are shown more often than they occur. No stated cut-off is given here; in the data, active means inhibition above about 21%; inactive means the rest.

Biological target: Receptor-interacting serine/threonine-protein kinase 2 (Homo sapiens) (UniProt O43353)
Experiment: NOD2-RIPK2 binding disruptors in cells, primary screen, fluorescence, CHO cells, BLA complementation (AID 624267);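 further: 0% = vehicle only and 100% = reference blocker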
Conditions: CHO BLA complementation NOD2-RIPK2, CCF4 ratio; at 4.98 µM; active compounds read high

Sequence of Receptor-interacting serine/threonine-protein kinase 2 (Homo sapiens) (O43353 whole entry, looked up): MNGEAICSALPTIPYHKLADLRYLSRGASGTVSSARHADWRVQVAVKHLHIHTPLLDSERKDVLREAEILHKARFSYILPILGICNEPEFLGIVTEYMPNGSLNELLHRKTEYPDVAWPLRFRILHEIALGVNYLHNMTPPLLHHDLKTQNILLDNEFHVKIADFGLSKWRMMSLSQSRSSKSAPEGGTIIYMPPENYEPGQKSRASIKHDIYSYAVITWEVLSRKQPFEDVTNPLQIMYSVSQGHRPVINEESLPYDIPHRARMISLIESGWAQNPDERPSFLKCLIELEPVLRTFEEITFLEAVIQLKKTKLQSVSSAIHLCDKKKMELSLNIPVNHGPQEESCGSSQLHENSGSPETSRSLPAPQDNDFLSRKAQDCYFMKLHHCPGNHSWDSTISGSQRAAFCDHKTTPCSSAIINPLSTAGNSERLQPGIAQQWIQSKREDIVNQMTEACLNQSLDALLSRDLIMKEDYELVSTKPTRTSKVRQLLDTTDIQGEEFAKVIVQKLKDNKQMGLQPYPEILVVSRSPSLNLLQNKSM

inhibition, active:
O=C(/C=C(O)/C=C/c1ccc(O)cc1)/C=C/c1ccc(O)cc1 56.9%, O=C(CSc1ncn[nH]1)Nc1nc(-c2cccc([N+](=O)[O-])c2)cs1 21.5%, CN1CCN(/N=C/c2ccc(-c3ccc([N+](=O)[O-])cc3)o2)CC1 21.4%, O=C(/C=C/c1ccc(Cl)c([N+](=O)[O-])c1)c1ccc(O)cc1 28.9%, CCOC(=O)C1=C(C)N(C[C@@H]2CC[C@@H](Cc3ccc(-c4ccccc4)cc3)O2)C(=O)NC1c1ccc([N+](=O)[O-])cc1 (stereo partly specified) 22.2%, O=C(/C=C/c1ccc(N2CCOCC2)cc1)c1ccccc1 30.6%, COc1ccc(-c2nc3cnccn3c2NC2CCCCC2)cc1-c1cccc(Cl)c1 27.1% and 52.4%, CCOC(=O)C1=C(C)Nc2sc(C(=O)c3ccc(Br)cc3)c(N)c2C1c1ccc(C(=O)OC)cc1 (stereo unspecified) 27%, COc1cc(NS(=O)(=O)c2ccc3ccccc3c2)c2ncccc2c1 29.3%, FC(F)(F)C1CCCN(c2nsc3ccccc23)C1 (stereo unspecified) 31%, C[C@H]1CN([C@@H](C)CO)C(=O)c2cc(-c3cccc(F)c3)cnc2O[C@@H]1CN(C)S(C)(=O)=O 21.8%, O=[N+]([O-])c1c(NCCO)cc(Sc2nc3ccccc3s2)c2nonc12 86.9%, N#Cc1cccc(NC(=O)COC(=O)c2ccccc2C(=O)c2ccc(Cl)c([N+](=O)[O-])c2)c1 39.9%, COc1ccc(OC)c(N=Cc2c(O)[nH]c3ccccc23)c1 68.3%

inhibition, inactive:
COc1ccc(NC(=O)COC(=O)c2n[nH]c3ccccc23)c(OC)c1 2.43%, COc1ccc(CCNC(=O)CCc2cn(C)c3ccccc23)c(OC)c1 3.29%, CCOC(=O)C1(Cc2cccc(OC)c2)CCN(Cc2csc(C(C)=O)c2)CC1 -2.05%, C/C(=N\NS(=O)(=O)c1ccc(Cl)cc1)c1ccc(NC(=O)c2ccco2)cc1 7.02%, CC(=O)Nc1cccc(Nc2ccc(C#N)cc2)c1 3.65%, O=C(CS(=O)(=O)Cc1ccccc1)Nc1cccnc1 -7.99%, CCSc1nnc(SCC(=O)NNC(=O)c2ccccc2F)s1 -9.88%, Cn1c(Cc2cccc3ccccc23)nnc1SCC(=O)N1CCN(c2cccc(Cl)c2)CC1 2.05%, CC(C=Cc1ccccc1)=NNS(=O)(=O)c1ccc([N+](=O)[O-])cc1 3.79%, O=C(O)COc1ccc(/C=N/O)cc1Br 11.6%, CCOC(=O)c1c(NC(=O)C2CCN(S(=O)(=O)c3ccc(Cl)cc3)CC2)sc2c1CCCC2 4.57%, O=C(Cc1cccs1)Nc1ccc([N+](=O)[O-])cc1 3.09%, CCc1nc2ccc(C(=O)NCc3ccc(OC)cc3)cn2c1N(CC)Cc1cccc(Br)c1 6.44%, O=C(CNS(=O)(=O)c1ccc2ccccc2c1)Nc1ccc(F)c(F)c1F -7.54%, NC(CSC12CC3CC(CC(C3)C1)C2)C(=O)O (stereo unspecified) 2.91%, OC(CN=c1sc2ccccc2n1CC(O)COc1ccccc1)COc1ccccc1 (stereo unspecified) -11.1%, CCSc1ccccc1C(=O)Nc1ccc2c(c1)OCO2 1.86%, CC1CCN(C(=O)c2ccccc2NC(=O)Cc2ccccc2)CC1 -1.45%, O=C(CN1CCc2cc3c(cc2C1)OCCCO3)Nc1ccccc1 -9.22%, CCOC(=O)C1=C(c2ccccc2)NC(=O)NC1c1cc(OCC)c(O)c([N+](=O)[O-])c1 (stereo unspecified) 6.34%, O=C1N(c2ccc(Cl)cc2)C(c2ccc(Cl)cc2)N2CCCN12 (stereo unspecified) 8.61%, C[C@H]1CN([C@@H](C)CO)C(=O)c2cc(Br)cnc2O[C@H]1CN(C)S(=O)(=O)c1cccs1 -2.32%, COc1ccc(-c2nc3cc(C)ccn3c2NC2CCCCC2)cc1SC1CCCCC1 -6.71% and 17.4%, C=CCNC(=O)COC(=O)c1ccccc1C(=O)N(C)C1CCCCC1 -6.21%, CCOc1ccc2c(=O)c(-c3ccc4c(c3)OCCCO4)c(C)oc2c1 -5.36%, Cc1ccnc(NC(=O)CCC(=O)N(CC(=O)NCCc2ccccc2)Cc2cccs2)c1 0.75%, COc1ccc(C(CNC(=O)COc2ccc([N+](=O)[O-])cc2)N2CCCCC2)cc1 (stereo unspecified) 0.77%, CCOC(=O)C1=C(C)NC2=C(C(=O)CC(C)(C)C2)C1c1ccsc1 (stereo unspecified) 2.36%, Cc1nn(C)c(C)c1C(C)NC(=O)c1ccc(OC2CCN(Cc3ccccn3)CC2)cc1 (stereo unspecified) -7.27%, CCn1cc(C(=O)NCC2COc3ccccc3O2)c2cc(OC)c(OC)cc2c1=O (stereo unspecified) -5.84%, O=C(c1ccc(O)cc1)c1ccc(C(=O)O)c(C(=O)O)c1 7.45%, CN1CCN(/N=C/c2ccc(C#N)cc2)CC1 -13.1%, Fc1ccc(N2N=C(c3cccs3)CC2c2ccco2)c(F)c1 (stereo unspecified) -13.7%, COCCCNC(=S)N1CCCC(c2nc3cc(C)c(C)cc3[nH]2)C1 (stereo unspecified) -3.68%, C/C(=C/c1ccccc1)C(=O)N1CCN(c2ccccc2)CC1 -2.58%, O[C@H]1CN(Cc2cccs2)[C@@H](c2ccc(Cl)cc2)C[C@@H]1n1cc(C2CC2)nn1 5.68%, COc1ccc(C[C@H]2CN3C(=NC[C@H]3C)N2CCNC(=O)CCC2CCCCC2)cc1 -3.4%, CC(=O)N1c2ccccc2N(Cc2ccc([N+](=O)[O-])cc2)C(=O)C1(C)C -3.82%, COc1ccc(CN2CCCCC2C)cc1OC (stereo unspecified) -10.3%, Cc1csc(NC(=O)C2CCCN2C(=O)OCC(C)C)n1 (stereo unspecified) -2.47%, CC(=O)Nc1ccc(NC(=O)C(C)OC(=O)c2ccccc2C(=O)c2ccc(Cl)c([N+](=O)[O-])c2)cc1 (stereo unspecified) 3.48%, COc1ccccc1C(=O)NC(CCSC)C(=O)N1CCN(C/C=C/c2ccccc2)CC1 (stereo unspecified) 0.75%, Cc1cc(NS(=O)(=O)c2ccc(NC(=S)NC(=O)c3ccc(F)cc3Cl)cc2)no1 -13%, CSc1ccccc1NC(=O)c1cnc2sc(C)cn2c1=O -0.62%, O=C(CCC(=O)N1CCCC1)Nc1ccc([N+](=O)[O-])cc1 -7.75%, Cc1ccccc1CS(=O)(=O)CC1(O)CCN(C(=O)c2cccc(C(F)(F)F)c2)CC1 -2.24%, CC(OC(=O)c1cc2ccccc2o1)C(=O)Nc1ccc(N2CCOCC2)cc1 (stereo unspecified) -6.36%
